Our source for the growth values is PubChem BioAssay (NCI).

Among the test systems are DU-145 prostate; K-562 leukemia; MALME-3M melanoma; MDA-MB-231 breast; RXF 393 renal; SF-268 CNS; SF-295 CNS; SF-539 CNS; UACC-257 melanoma; M14 melanoma; HCT-15 colon; HT29 colon; SNB-75 CNS; SNB-19 CNS; U251 CNS; PC-3 prostate; SK-MEL-5 melanoma; UACC-62 melanoma; LOX IMVI melanoma; SK-MEL-28 melanoma.
Holding throughout (assay): NCI-60 one-dose screen, 48 h (100 = growth as untreated, 0 = no growth, -100 = all killed)
Common to all, as to settings: 10 µM unless noted

This is part of a sample that, as a whole, favours compounds with a hit. Of some 83,000 tested, about 20% had one in any assay.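 Assay: single dose, 48 h. Readout: percent growth (0 = no net growth; negative = cell death). Active: <10.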 Values without a mark were called inactive. Activity calls are given as the source filed them.

Take `NS(=O)(=O)c1ccc(N=Nc2c(O)n(Cc3ccccc3)c3ccc(Cl)cc23)cc1`: the growth in the experiment with DU-145 prostate was 87.3%; with K-562 leukemia, 82.4%; in the experiment on MALME-3M melanoma it was 70.5%; in the experiment on MDA-MB-231 breast it was 75.9%; in the experiment with RXF 393 renal it was 45.5%; with SF-268 CNS, 65.2%. In addition, the growth is 93.7% in the experiment on SF-295 CNS; 61.5% in the experiment on SF-539 CNS; 92.1% in the experiment with UACC-257 melanoma; 88.1% in the experiment with M14 melanoma; 88.8% in the experiment on HCT-15 colon; 94.6% in the experiment with HT29 colon. Further, the growth with SNB-75 CNS was -9.32% (active); in the experiment with SNB-19 CNS, 40.8%; in the experiment on U251 CNS, 81.7%; in the experiment with PC-3 prostate it was 83.8%; in the experiment with SK-MEL-5 melanoma, 80.5%; with UACC-62 melanoma it was 66.6%. Also, the growth was 97.6% with LOX IMVI melanoma and 93.2% in the experiment on SK-MEL-28 melanoma.
Consider `CC(=O)N1N=C(c2ccc(Nc3nc(Nc4ccccc4)nc(Nc4ccccc4)n3)cc2)CC1c1cccc([N+](=O)[O-])c1` (configuration not stated), for which the growth with DU-145 prostate was 102%; in the experiment with K-562 leukemia, 80.8%; in the experiment on MALME-3M melanoma, 136%; in the experiment on MDA-MB-231 breast, 73.7%; with RXF 393 renal, -0.925% (active); in the experiment on SF-268 CNS, 109%. The growth was 104% in the experiment on SF-295 CNS; 89.8% in the experiment on SF-539 CNS; 92.3% in the experiment with UACC-257 melanoma; 94.8% with M14 melanoma; 110% with HCT-15 colon; 100% in the experiment with HT29 colon. Further, the growth with SNB-75 CNS is 79.7%; with SNB-19 CNS it was 86.1%; in the experiment with U251 CNS, 97.7%; in the experiment on PC-3 prostate, 80.6%; with SK-MEL-5 melanoma, 87.4%; with UACC-62 melanoma, 84%. Also, the growth in the experiment with LOX IMVI melanoma was 86.9%; in the experiment on SK-MEL-28 melanoma, 115%.
Take `O=C(Nc1cccc(-c2ccc(Cl)c(C(F)(F)F)c2)c1)C1CCN(Cc2cccc3cccnc23)CC1`: the growth in the experiment on DU-145 prostate was 10.8%; with K-562 leukemia, -6.99% (active); with MALME-3M melanoma, -75.6% (active); with MDA-MB-231 breast, -24.1% (active); with RXF 393 renal it was 8.93% (active); in the experiment with SF-268 CNS, 40.1%. Moreover, the growth in the experiment with SF-295 CNS is -43.9% (active); in the experiment on SF-539 CNS it was -88.7% (active); in the experiment with UACC-257 melanoma, 19.8%; with M14 melanoma it was -68.5% (active); with HCT-15 colon it was -83% (active); in the experiment on HT29 colon, -62.2% (active). The growth with SNB-75 CNS was 40.3%; with SNB-19 CNS, 61.4%; in the experiment on U251 CNS it was -82.4% (active); in the experiment with PC-3 prostate, 10.8%; with SK-MEL-5 melanoma, -93.4% (active); in the experiment with UACC-62 melanoma it was 25.9%. For the same compound, the growth was -98.2% (active) in the experiment on LOX IMVI melanoma and -67.6% (active) with SK-MEL-28 melanoma.
Take `Cc1cccc(/C=C/c2c(C(=O)/C=C/c3ccccc3)c(C)nc3ccccc23)c1`: the growth in the experiment with DU-145 prostate was -62% (active); in the experiment with K-562 leukemia it was 3.77% (active); in the experiment on MALME-3M melanoma, -79.3% (active); in the experiment on MDA-MB-231 breast, -14.1% (active); with RXF 393 renal, -83% (active); with SF-268 CNS, 37.7%. For the same compound, the growth is -18.8% (active) with SF-295 CNS; -84.9% (active) in the experiment with SF-539 CNS; -31.1% (active) in the experiment with UACC-257 melanoma; -12.8% (active) with M14 melanoma; -58.8% (active) with HCT-15 colon; -24.2% (active) in the experiment with HT29 colon. In addition, the growth in the experiment on SNB-75 CNS was -9.89% (active); with SNB-19 CNS, -80.5% (active); in the experiment with U251 CNS, -94.1% (active); in the experiment on PC-3 prostate it was 8.27% (active); in the experiment on SK-MEL-5 melanoma, -58.1% (active); in the experiment on UACC-62 melanoma, -67.3% (active). The growth with LOX IMVI melanoma is -86.1% (active); with SK-MEL-28 melanoma, -61.8% (active).
Turning to `CS(=O)(=O)c1ccc(-c2cnn3ccc(-c4cccc(S(=O)(=O)C5CC5)c4)nc23)cc1`, the growth with DU-145 prostate is 61.7%; with K-562 leukemia, 78%; with MALME-3M melanoma, 50.2%; with MDA-MB-231 breast it was 53%; with RXF 393 renal, 22.2%; in the experiment on SF-268 CNS, 45.5%. The growth with SF-295 CNS is 56.9%; in the experiment with SF-539 CNS, 60.8%; in the experiment with UACC-257 melanoma, 58.3%; in the experiment with M14 melanoma, 64.3%; in the experiment with HCT-15 colon, 57%; in the experiment with HT29 colon it was 34%. The growth in the experiment on SNB-75 CNS is 14%; in the experiment on SNB-19 CNS, 67.3%; in the experiment on U251 CNS it was 68.7%; in the experiment with PC-3 prostate, 40.3%; in the experiment on SK-MEL-5 melanoma, 63.2%; with UACC-62 melanoma, 53.3%. In addition, the growth with LOX IMVI melanoma was 44.1%; in the experiment on SK-MEL-28 melanoma, 69.7%.
Regarding `Nc1ncnc2c1c(-c1cccc(Cl)c1)nn2CC(=O)N1CCOCC1`, the growth with DU-145 prostate is 111%; in the experiment with K-562 leukemia it was 105%; in the experiment on MALME-3M melanoma, 110%; in the experiment on MDA-MB-231 breast it was 104%; with RXF 393 renal, 99%; in the experiment on SF-268 CNS, 98.4%. The growth was 98.6% with SF-295 CNS; 96.2% in the experiment on SF-539 CNS; 103% with UACC-257 melanoma; 104% in the experiment with M14 melanoma; 101% in the experiment with HCT-15 colon; 99.7% in the experiment with HT29 colon. Also, the growth was 94.2% with SNB-75 CNS; 93.9% with SNB-19 CNS; 102% with U251 CNS; 96.6% with PC-3 prostate; 101% with SK-MEL-5 melanoma; 93.7% in the experiment with UACC-62 melanoma. Moreover, in the experiment with SK-MEL-28 melanoma, the growth is 105%.
Turning to `COc1cc(-c2cncn2-c2ccc(-c3nc4ccc(F)cc4s3)cc2)ccc1F`, the growth is -7.18% (active) with DU-145 prostate; 62.8% with K-562 leukemia; 99.3% with MALME-3M melanoma; 103% in the experiment with MDA-MB-231 breast; 52.5% with RXF 393 renal; 81.3% in the experiment with SF-268 CNS. Moreover, the growth in the experiment with SF-295 CNS was 90%; in the experiment on SF-539 CNS it was 92.8%; in the experiment on UACC-257 melanoma it was 79.7%; in the experiment on M14 melanoma it was 102%; in the experiment with HCT-15 colon, 30.5%; in the experiment on HT29 colon, 30.8%. The growth is 127% in the experiment on SNB-75 CNS; 86.7% in the experiment on SNB-19 CNS; 83% in the experiment on U251 CNS; 107% in the experiment with PC-3 prostate; 68.7% in the experiment with SK-MEL-5 melanoma; 84.8% with UACC-62 melanoma. Moreover, the growth in the experiment on SK-MEL-28 melanoma is 95.9%.
Consider `O=C(N/N=C/c1c(Cl)cccc1Cl)c1cccnc1Nc1cccc(C(F)(F)F)c1`, for which the growth is 49.3% with DU-145 prostate; 73.9% in the experiment on K-562 leukemia; 54.3% in the experiment on MALME-3M melanoma; 55.9% with MDA-MB-231 breast; 68.1% in the experiment on RXF 393 renal; 39.3% in the experiment on SF-268 CNS. The growth in the experiment with SF-295 CNS is 28.8%; in the experiment on SF-539 CNS it was 34.1%; in the experiment on UACC-257 melanoma, 56%; in the experiment with M14 melanoma it was 37.3%; in the experiment on HCT-15 colon it was 26%; with HT29 colon, 40.4%. Also, the growth in the experiment with SNB-75 CNS was 63.1%; with SNB-19 CNS, 27.7%; in the experiment on U251 CNS it was 16.4%; in the experiment on PC-3 prostate, 24.3%; in the experiment on SK-MEL-5 melanoma, 20.5%; with UACC-62 melanoma, 17.2%. The growth in the experiment with SK-MEL-28 melanoma is 107%.
